Laboratory results reported in PubChem BioAssay (NCI).
Compounds without any hit were thinned out: in the full panel of roughly 83,000, 20% have a hit.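 Each cell line was grown in a 96-well plate and treated with one concentration of compound for 48 hours. Values below 10 were considered active.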 Activity calls are given as the source filed them.

Assays:
Assay in all cases: NCI-60 one-dose screen, 48 h (100 = growth as untreated, 0 = no growth, -100 = all killed)
Settings in all cases: 10 µM
SK-MEL-2 melanoma = tested on: SK-MEL-2 melanoma
EKVX NSCLC = tested on: EKVX NSCLC
SN12C renal = tested on: SN12C renal
UO-31 renal = tested on: UO-31 renal
TK-10 renal = tested on: TK-10 renal
ACHN renal = tested on: ACHN renal
CAKI-1 renal = tested on: CAKI-1 renal
A498 renal = tested on: A498 renal
CCRF-CEM leukemia = tested on: CCRF-CEM leukemia
MOLT-4 leukemia = tested on: MOLT-4 leukemia

Measured: growth

CC[C@]12C=CCN3CC[C@@]4(c5cc(C#CCNc6ccc(C)c(Nc7nccc(-c8cccnc8)n7)c6)c(OC)cc5N(C)[C@H]4[C@@](O)(C(=O)OC)[C@@H]1OC(C)=O)C32 (stereo not given in full)
inactive: SK-MEL-2 melanoma 61.7% | EKVX NSCLC 55.9% | SN12C renal 45.3% | UO-31 renal 46.9% | TK-10 renal 88% | ACHN renal 51.4% | CAKI-1 renal 40.4% | A498 renal 68.1% | CCRF-CEM leukemia 18.8% | MOLT-4 leukemia 37.9%

CC(=O)Nc1ccc(-n2cnc3cc(-c4ccc(NS(C)(=O)=O)cc4)ccc32)cc1
inactive: SK-MEL-2 melanoma 73.2% | EKVX NSCLC 61% | SN12C renal 46.3% | UO-31 renal 32.1% | TK-10 renal 83.7% | ACHN renal 52.3% | CAKI-1 renal 17.5% | A498 renal 86.5% | CCRF-CEM leukemia 36.1% | MOLT-4 leukemia 24.5%

COc1cc(NC(=O)CSc2nnc(-c3ccc4nc(-c5ccc(Cl)cc5)[nH]c4c3)o2)cc(OC)c1OC
inactive: SK-MEL-2 melanoma 93.4% | EKVX NSCLC 93.1% | SN12C renal 70.2% | UO-31 renal 63.8% | TK-10 renal 116% | ACHN renal 66.1% | CAKI-1 renal 67.8% | A498 renal 121% | CCRF-CEM leukemia 26.7% | MOLT-4 leukemia 25.1%

COc1ccc2[nH]cc(/C=N/Nc3cccc(Cl)n3)c2c1
inactive: SK-MEL-2 melanoma 92% | EKVX NSCLC 44.2% | SN12C renal 38.7% | UO-31 renal 33.5% | TK-10 renal 91.1% | ACHN renal 47.8% | CAKI-1 renal 46.7% | A498 renal 120% | MOLT-4 leukemia 14.8%
active: CCRF-CEM leukemia 9.72%

CC(C)(C)c1ccc(NCc2cn(-c3ccc(C(=O)O)cc3)nc2-c2ccc(C#N)cc2)cc1
active: EKVX NSCLC -36.7% | MOLT-4 leukemia 8.13%
inactive: SK-MEL-2 melanoma 53.1% | SN12C renal 16.1% | UO-31 renal 35.7% | TK-10 renal 86.3% | ACHN renal 27% | CAKI-1 renal 34.4% | A498 renal 58.2% | CCRF-CEM leukemia 16.3%

COc1ccsc1/C=N/NC(=O)c1[nH]c2ccc(Br)cc2c1-c1ccccc1
active: SN12C renal -3.76% | ACHN renal -0.91% | CAKI-1 renal 3.46% | CCRF-CEM leukemia -12.5% | MOLT-4 leukemia -11.4%
inactive: SK-MEL-2 melanoma 20.7% | EKVX NSCLC 15.2% | UO-31 renal 11.4% | TK-10 renal 16.1% | A498 renal 20.3%

N#Cc1ccc(-c2nn(-c3ccc(C(=O)O)cc3)cc2CNc2ccc(Oc3ccccc3)cc2)cc1
inactive: SK-MEL-2 melanoma 55.6% | EKVX NSCLC 75% | SN12C renal 34.1% | UO-31 renal 66.5% | TK-10 renal 77.1% | ACHN renal 47.3% | CAKI-1 renal 59.7% | A498 renal 73% | CCRF-CEM leukemia 19.3% | MOLT-4 leukemia 19.9%

CC1(c2ccccc2)NC(=O)N(CC(=O)Nc2ccc(C(=O)/C=C/C=C/c3ccccc3)cc2)C1=O (stereo not given)
inactive: SK-MEL-2 melanoma 90% | EKVX NSCLC 71.6% | SN12C renal 66.9% | UO-31 renal 54.9% | TK-10 renal 84.6% | ACHN renal 48.4% | CAKI-1 renal 63.2% | A498 renal 70.6% | CCRF-CEM leukemia 32.4% | MOLT-4 leukemia 18.6%

COc1ccc2ncc(C#Cc3cncc(C(=O)Nc4ccc(CN5CCN(C)CC5)c(C(F)(F)F)c4)c3)n2n1
inactive: A498 renal 31.7%
active: SK-MEL-2 melanoma -55.3% | EKVX NSCLC -99.7% | SN12C renal -93.5% | UO-31 renal -90.1% | TK-10 renal -76% | ACHN renal -98.3% | CAKI-1 renal -75.8% | CCRF-CEM leukemia 2.67% | MOLT-4 leukemia -26.7%

CC(=O)c1ccc(Nc2nc(SCCC(C)C)nc(-c3ccc(F)cc3)c2C#N)cc1
active: TK-10 renal 6.32% | ACHN renal -42.9%
inactive: SK-MEL-2 melanoma 117% | EKVX NSCLC 52.7% | SN12C renal 22.7% | UO-31 renal 24.7% | CAKI-1 renal 16.2% | A498 renal 15.6% | CCRF-CEM leukemia 86.9% | MOLT-4 leukemia 76.9%

CC(C)C1=C[C@@]23CC[C@@H]4[C@](C)(CCC[C@]4(C)C(=O)NCc4ccccc4)[C@H]2C[C@@H]1[C@H]1C(=O)CCC(=O)[C@H]13
inactive: SK-MEL-2 melanoma 99.2% | EKVX NSCLC 49.8% | SN12C renal 83.4% | UO-31 renal 48.1% | TK-10 renal 96.9% | ACHN renal 70.7% | CAKI-1 renal 88.7% | A498 renal 97.8% | MOLT-4 leukemia 16.2%
active: CCRF-CEM leukemia 9.73%

O=C(CNc1nc(-c2ccccc2)cs1)Nc1cccc([N+](=O)[O-])c1
active: SK-MEL-2 melanoma -79.9% | EKVX NSCLC -97.1% | SN12C renal -77.8% | UO-31 renal -95.7% | TK-10 renal -92.2% | ACHN renal -100% | CAKI-1 renal -88.9% | A498 renal -88.1% | CCRF-CEM leukemia 0.432% | MOLT-4 leukemia 0.799%

O=C(CSc1nnc(-c2c[nH]c3ccccc23)n1-c1ccccc1)Nc1ccc(C(=O)/C=C/c2cccc([N+](=O)[O-])c2)cc1
inactive: SK-MEL-2 melanoma 101% | EKVX NSCLC 83.9% | SN12C renal 104% | UO-31 renal 42.9% | TK-10 renal 115% | ACHN renal 74.3% | CAKI-1 renal 83.7% | A498 renal 95.7% | CCRF-CEM leukemia 96.1% | MOLT-4 leukemia 78%

CC1(c2ccccc2)NC(=O)N(CC(=O)Nc2ccc(C(=O)/C=C/c3ccccc3)cc2)C1=O (stereo not given)
inactive: SK-MEL-2 melanoma 75.3% | EKVX NSCLC 58.2% | SN12C renal 68.7% | UO-31 renal 52.9% | TK-10 renal 92.1% | ACHN renal 60.3% | CAKI-1 renal 61.9% | A498 renal 104% | CCRF-CEM leukemia 35.7% | MOLT-4 leukemia 22.9%

O=C(NO)c1ccc(CN2CCN(c3nc(-c4ccccc4)c4ccccc4n3)CC2)cc1
active: UO-31 renal -11.6% | ACHN renal 4.08% | CAKI-1 renal 6.42%
inactive: SK-MEL-2 melanoma 67.4% | EKVX NSCLC 16% | SN12C renal 15.9% | TK-10 renal 19.7% | A498 renal 61.4% | CCRF-CEM leukemia 12% | MOLT-4 leukemia 22.9%

O=C(/C=C/Nc1ccccc1)c1ccc2c(c1)Nc1ccccc1S2
inactive: SK-MEL-2 melanoma 78.1% | EKVX NSCLC 81.4% | SN12C renal 69.2% | UO-31 renal 93.1% | TK-10 renal 96.2% | ACHN renal 84.3% | CAKI-1 renal 91.5% | A498 renal 120% | CCRF-CEM leukemia 94.2% | MOLT-4 leukemia 89.7%

COc1ccc(-c2cc(C(=O)N=Nc3c(O)[nH]c4ccccc34)c3ccccc3n2)cc1
inactive: SK-MEL-2 melanoma 64.9% | UO-31 renal 24.5% | TK-10 renal 19.2% | A498 renal 112% | CCRF-CEM leukemia 49% | MOLT-4 leukemia 45.1%
active: EKVX NSCLC -12.7% | SN12C renal -38.8% | ACHN renal -64.2% | CAKI-1 renal -58.8%

COc1cc(/C=C/C(=O)c2ccc(NC(=O)CN3C(=O)NC(C)(c4ccccc4)C3=O)cc2)cc(OC)c1OC (stereo not given)
active: CCRF-CEM leukemia 7.14% | MOLT-4 leukemia 1.84%
inactive: SK-MEL-2 melanoma 86% | EKVX NSCLC 73.2% | SN12C renal 10.7% | UO-31 renal 73.9% | TK-10 renal 98.6% | ACHN renal 56% | CAKI-1 renal 75.3% | A498 renal 132%

COc1cc(/C=C/C(=O)c2ccc(C(F)(F)F)cc2)ccc1Oc1nc(Nc2ccc(F)cc2)nc(N(C)C)n1
inactive: SK-MEL-2 melanoma 78.4% | EKVX NSCLC 66% | SN12C renal 69.6% | UO-31 renal 50.3% | TK-10 renal 88.5% | ACHN renal 84.2% | CAKI-1 renal 69.6% | A498 renal 94.4% | CCRF-CEM leukemia 64.8% | MOLT-4 leukemia 40.7%

CC(C)Sc1nc(NC2CC2)c(C#N)c(-c2ccccc2)n1
inactive: SK-MEL-2 melanoma 97.7% | EKVX NSCLC 77.4% | SN12C renal 77.5% | UO-31 renal 79.4% | TK-10 renal 92.9% | ACHN renal 53.5% | CAKI-1 renal 56.8% | A498 renal 99.3% | CCRF-CEM leukemia 96.3% | MOLT-4 leukemia 102%

O=C(c1ccc(Cl)cc1)C1[C@H](c2ccc(Br)cc2)[C@@H](c2ccccc2)NC12C(=O)Nc1ccc(Br)cc12 (stereo not given in full)
active: SK-MEL-2 melanoma -93.4% | EKVX NSCLC -61.1% | SN12C renal -97.1% | UO-31 renal -75.7% | TK-10 renal -78.7% | ACHN renal -39.6% | CAKI-1 renal -93.9% | A498 renal -17.1% | CCRF-CEM leukemia -7.91% | MOLT-4 leukemia -33%

CCCn1c(=O)c2[nH]c(-c3ccc(OCc4nc5ccc(C)cc5[nH]4)cc3)nc2n(CCC)c1=O
active: EKVX NSCLC 9.33% | SN12C renal -5.67% | UO-31 renal -91% | TK-10 renal -51.8% | ACHN renal -88.2% | CAKI-1 renal 6.1% | A498 renal -79.8%
inactive: SK-MEL-2 melanoma 52.1% | CCRF-CEM leukemia 46.8% | MOLT-4 leukemia 15.2%

O=C(c1ccc(Cl)cc1)C1[C@H](c2ccc(Br)cc2)[C@@H](c2ccccc2)NC12C(=O)Nc1ccccc12 (stereo not given in full)
active: SK-MEL-2 melanoma -62.7% | EKVX NSCLC 4.42% | SN12C renal -78.1% | UO-31 renal 2.46% | ACHN renal -5.73% | CAKI-1 renal 0.681% | A498 renal -23.5% | CCRF-CEM leukemia -0.656% | MOLT-4 leukemia -22.7%
inactive: TK-10 renal 14.5%

O=C(Nc1cccc([N+](=O)[O-])c1)Nc1cccc([N+](=O)[O-])c1
inactive: SK-MEL-2 melanoma 91.1% | EKVX NSCLC 77.1% | SN12C renal 82.4% | UO-31 renal 63.9% | TK-10 renal 84.2% | ACHN renal 84.8% | CAKI-1 renal 83.7% | A498 renal 94.4% | CCRF-CEM leukemia 69.7% | MOLT-4 leukemia 76.4%

COc1cnc2c(c1)C(=O)c1c-2n(CCCNC(C)C)c(=O)c2cc(OC)c(OC)cc12
active: ACHN renal 3.23%
inactive: SK-MEL-2 melanoma 107% | EKVX NSCLC 92.6% | SN12C renal 25% | UO-31 renal 29.5% | TK-10 renal 87.6% | CAKI-1 renal 15.2% | A498 renal 105% | CCRF-CEM leukemia 16.2% | MOLT-4 leukemia 16.5%

O=C(Nc1ccc(Cl)c(C(F)(F)F)c1)c1cncc(C#Cc2cnc3ccc(N4CCOCC4)nn23)c1
inactive: EKVX NSCLC 19.2% | TK-10 renal 23.8% | CCRF-CEM leukemia 37.5%
active: SK-MEL-2 melanoma -33.8% | SN12C renal 6.18% | UO-31 renal -33.6% | ACHN renal -35% | CAKI-1 renal 9.84% | A498 renal -19.3% | MOLT-4 leukemia 0.617%
